Laboratory results reported in PubChem BioAssay (NCI).
Compounds without any hit were thinned out: in the full panel of roughly 83,000, 20% have a hit.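 A percent growth of 40 corresponds to 60% growth inhibition; 0 means no net growth; -100 means all cells died. Active threshold: below 10.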 A number with no mark means an inactive call. Active and inactive are the calls of the source.

Columns and labels:
Test in all cases: NCI-60 one-dose screen, 48 h (100 = growth as untreated, 0 = no growth, -100 = all killed)
Details in all cases: 10 µM unless noted
NCI-H23 lung = system: NCI-H23 lung
NCI-H226 lung = system: NCI-H226 lung
NCI-H322M lung = system: NCI-H322M lung
HOP-62 NSCLC = system: HOP-62 NSCLC
NCI-H460 lung = system: NCI-H460 lung
HOP-92 NSCLC = system: HOP-92 NSCLC
NCI-H522 lung = system: NCI-H522 lung
A549/ATCC NSCLC = system: A549/ATCC NSCLC
786-0 renal = system: 786-0 renal
COLO 205 colon = system: COLO 205 colon

COc1ccc(-c2cc(-c3cccc4ccccc34)n3c(n2)nc2ccccc23)cc1OC
growth (NCI-H23 lung): 44.7%
growth (NCI-H226 lung): 19.8%
growth (NCI-H322M lung): 75.8%
growth (HOP-62 NSCLC): -0.816% (active)
growth (NCI-H460 lung): 3.44% (active)
growth (HOP-92 NSCLC): 11.5%
growth (NCI-H522 lung): 48.1%
growth (A549/ATCC NSCLC): 24.2%
growth (786-0 renal): 10.5%
growth (COLO 205 colon): 65.4%

COc1ccc(/C=C/C(=O)c2nnn(-c3ccc(Br)cc3)c2C)cc1OC
growth (NCI-H23 lung): 59.9%
growth (NCI-H226 lung): 70.7%
growth (NCI-H322M lung): 95.3%
growth (HOP-62 NSCLC): 88.1%
growth (NCI-H460 lung): 84.3%
growth (HOP-92 NSCLC): 81%
growth (A549/ATCC NSCLC): 73.6%
growth (786-0 renal): 93.5%
growth (COLO 205 colon): 90.4%

COc1ccc(NS(=O)(=O)c2ccc(-c3cnc(C4CC4)o3)cc2)cc1Cl
growth (NCI-H23 lung): 37.3%
growth (NCI-H226 lung): 35.5%
growth (NCI-H322M lung): 52.2%
growth (HOP-62 NSCLC): 30.2%
growth (NCI-H460 lung): 18.3%
growth (HOP-92 NSCLC): 55.4%
growth (A549/ATCC NSCLC): 46.1%
growth (786-0 renal): 46.7%
growth (COLO 205 colon): 12.4%

COc1ccc(C(=O)n2cc(C=O)c3ccccc32)cc1
growth (NCI-H23 lung): 101%
growth (NCI-H226 lung): 96.7%
growth (NCI-H322M lung): 95.2%
growth (HOP-62 NSCLC): 124%
growth (NCI-H460 lung): 110%
growth (HOP-92 NSCLC): 83.1%
growth (A549/ATCC NSCLC): 98.6%
growth (786-0 renal): 102%
growth (COLO 205 colon): 114%

COc1ccc(OC)c(NC2=C(Cl)C(=O)C(C)=C(C)C2=O)c1
growth (NCI-H23 lung): 85.8%
growth (NCI-H226 lung): 84.2%
growth (NCI-H322M lung): 103%
growth (HOP-62 NSCLC): 92.1%
growth (NCI-H460 lung): 98.4%
growth (HOP-92 NSCLC): 96.6%
growth (A549/ATCC NSCLC): 101%
growth (786-0 renal): 102%
growth (COLO 205 colon): 107%

C=C1C(=O)O[C@@H]2C[C@@H](C)CCC(=O)[C@](C)(OC(C)=O)C[C@H](OC(=O)/C(C)=C\C)[C@@H]12
growth (NCI-H23 lung): 70.6%
growth (NCI-H226 lung): 104%
growth (NCI-H322M lung): 102%
growth (HOP-62 NSCLC): 105%
growth (NCI-H460 lung): 97.3%
growth (HOP-92 NSCLC): 80%
growth (A549/ATCC NSCLC): 87.7%
growth (786-0 renal): 90.8%
growth (COLO 205 colon): 28.6%

COc1cc(/C=C2\SC(=O)NC2=O)ccc1OCC(=O)Nc1ccc(C(=O)/C=C/c2cc3ccccc3nc2Cl)cc1
growth (NCI-H23 lung): 68.6%
growth (NCI-H226 lung): 96.2%
growth (NCI-H322M lung): 99.2%
growth (HOP-62 NSCLC): 107%
growth (NCI-H460 lung): 96.3%
growth (HOP-92 NSCLC): 82.5%
growth (A549/ATCC NSCLC): 102%
growth (786-0 renal): 101%
growth (COLO 205 colon): 116%

Cc1cnc2nc(NN)[nH]n12
growth (NCI-H23 lung): 104%
growth (NCI-H226 lung): 93.4%
growth (NCI-H322M lung): 100%
growth (HOP-62 NSCLC): 93%
growth (NCI-H460 lung): 103%
growth (HOP-92 NSCLC): 100%
growth (A549/ATCC NSCLC): 99.2%
growth (786-0 renal): 103%
growth (COLO 205 colon): 101%

Cc1ccc(-c2cc3nc(C(Cl)Cl)nc(-c4ccccc4)n3n2)cc1
growth (NCI-H23 lung): 95.4%
growth (NCI-H226 lung): 103%
growth (NCI-H322M lung): 74.3%
growth (HOP-62 NSCLC): 73.6%
growth (NCI-H460 lung): 46.9%
growth (HOP-92 NSCLC): 94.9%
growth (A549/ATCC NSCLC): 77.5%
growth (786-0 renal): 94.4%
growth (COLO 205 colon): 54.3%

CC(C)=CCc1c2c(c(O)c3c1O[C@]14C(=C[C@@H]5C[C@H]1C(C)(C)O[C@@]4(C/C=C(/C)C(=O)O)C5=O)C3=O)CC(O)C(C)(C)O2 (stereo partly specified)
growth (NCI-H23 lung): -60.3% (active)
growth (NCI-H226 lung): 18.4%
growth (NCI-H322M lung): 11.6%
growth (HOP-62 NSCLC): -19.3% (active)
growth (NCI-H460 lung): -33.2% (active)
growth (HOP-92 NSCLC): -8.8% (active)
growth (A549/ATCC NSCLC): -9.15% (active)
growth (786-0 renal): -39.6% (active)
growth (COLO 205 colon): -67% (active)

CC(C)=CCC[C@](C)(O)[C@H]1CC[C@]2(C)[C@@H]1CC[C@@H]1[C@@]3(C)CCC(NC(=O)c4ccccc4C(=O)O)C(C)(C)[C@@H]3CC[C@]12C (stereo partly specified)
growth (NCI-H23 lung): 85.8%
growth (NCI-H226 lung): 89.7%
growth (HOP-62 NSCLC): 104%
growth (NCI-H460 lung): 110%
growth (HOP-92 NSCLC): 75.6%
growth (NCI-H522 lung): 95.3%
growth (A549/ATCC NSCLC): 93.1%
growth (786-0 renal): 99.9%
growth (COLO 205 colon): -10.3% (active)

O=S(=O)(Nc1cc(Cl)cc(Cl)c1)c1ccc(-c2cnc(C3CC3)o2)cc1
growth (NCI-H23 lung): 42.9%
growth (NCI-H226 lung): 43.4%
growth (HOP-62 NSCLC): 43.1%
growth (NCI-H460 lung): 18.7%
growth (HOP-92 NSCLC): 64.6%
growth (NCI-H522 lung): 33.9%
growth (A549/ATCC NSCLC): 43.1%
growth (786-0 renal): 50.3%
growth (COLO 205 colon): 14.2%

Nc1nc(N)c2c(n1)NC(c1ccc(Cl)cc1)CC(c1ccc(Nc3nc(NCCO)nc(Nc4ccc(Cl)cc4)n3)cc1)=N2 (stereo unspecified)
growth (NCI-H23 lung): 33%
growth (NCI-H226 lung): 81.8%
growth (HOP-62 NSCLC): -63.7% (active)
growth (NCI-H460 lung): -57.2% (active)
growth (HOP-92 NSCLC): 67.4%
growth (NCI-H522 lung): 25.2%
growth (A549/ATCC NSCLC): 52%
growth (786-0 renal): 28%
growth (COLO 205 colon): 67.4%

C=CCn1c(SCC(=O)Nc2cccc(C(=O)/C=C/c3ccccc3)c2)nc2ccccc2c1=O
growth (NCI-H23 lung): 77.2%
growth (NCI-H226 lung): 78.1%
growth (HOP-62 NSCLC): 113%
growth (NCI-H460 lung): 91.8%
growth (HOP-92 NSCLC): 76.1%
growth (NCI-H522 lung): 86.2%
growth (A549/ATCC NSCLC): 82.6%
growth (786-0 renal): 100%
growth (COLO 205 colon): 120%

CCOC(=O)c1nn(-c2ccc(C)cc2)c(=O)c2c(N)c(C#N)c(-c3ccc(OC)cc3)cc12
growth (NCI-H23 lung): 101%
growth (NCI-H226 lung): 94.4%
growth (HOP-62 NSCLC): 81.3%
growth (NCI-H460 lung): 101%
growth (HOP-92 NSCLC): 91.9%
growth (NCI-H522 lung): 86.7%
growth (A549/ATCC NSCLC): 108%
growth (786-0 renal): 108%
growth (COLO 205 colon): 110%

O=S(=O)(Nc1cc(Cl)c(F)c(Cl)c1)c1ccc(-c2cnc(C3CC3)o2)cc1
growth (NCI-H23 lung): 45.3%
growth (NCI-H226 lung): 49.4%
growth (HOP-62 NSCLC): 36.2%
growth (NCI-H460 lung): 16.5%
growth (HOP-92 NSCLC): 63%
growth (NCI-H522 lung): 32.8%
growth (A549/ATCC NSCLC): 41.5%
growth (786-0 renal): 43.5%
growth (COLO 205 colon): 8.82% (active)

COc1ccc(/C=N/Nc2nc(Nc3ccccc3)nc(Nc3ccc(S(N)(=O)=O)cc3)n2)cc1
growth (NCI-H23 lung): 70.3%
growth (NCI-H226 lung): 73.2%
growth (HOP-62 NSCLC): 80.4%
growth (NCI-H460 lung): 55.2%
growth (HOP-92 NSCLC): 95.7%
growth (NCI-H522 lung): 82.5%
growth (A549/ATCC NSCLC): 87.1%
growth (786-0 renal): 73.7%
growth (COLO 205 colon): 76.9%

CCC(=O)Nc1ccc(-c2nc(-c3cccc(O)c3)c(-c3ccnc(Br)c3)[nH]2)cc1
growth (NCI-H23 lung): 86%
growth (NCI-H226 lung): 74.2%
growth (HOP-62 NSCLC): 75%
growth (NCI-H460 lung): 20.9%
growth (HOP-92 NSCLC): 57.5%
growth (NCI-H522 lung): 57.8%
growth (A549/ATCC NSCLC): 83.6%
growth (786-0 renal): 46.8%
growth (COLO 205 colon): 80.4%

Cn1c2ccc(Br)cc2c2c3c(c4c5cc(F)ccc5oc4c21)C(=O)N(O)C3=O
growth (NCI-H23 lung): 77.2%
growth (NCI-H226 lung): 90.8%
growth (HOP-62 NSCLC): 47.1%
growth (NCI-H460 lung): 45.9%
growth (HOP-92 NSCLC): 82.5%
growth (NCI-H522 lung): 72.1%
growth (A549/ATCC NSCLC): 98.4%
growth (786-0 renal): 97.6%
growth (COLO 205 colon): 93.7%

C#Cc1ccc(NC(=O)c2ccc(/C=C/C(=O)c3nccn3C)cc2)c(F)c1
growth (NCI-H23 lung): 11.4%
growth (NCI-H226 lung): 42.8%
growth (HOP-62 NSCLC): 2.11% (active)
growth (NCI-H460 lung): 6.28% (active)
growth (HOP-92 NSCLC): 67.5%
growth (NCI-H522 lung): 20.4%
growth (A549/ATCC NSCLC): 19.9%
growth (786-0 renal): 37.7%
growth (COLO 205 colon): 73%

COc1ccc(NC(=O)[C@H](C)NC(=O)OC(C)(C)C)cc1C(=O)Nc1cccc(-c2cc(=O)c3c(OC)c(OC)c(OC)cc3o2)c1
growth (NCI-H23 lung): -24.8% (active)
growth (NCI-H226 lung): 16%
growth (HOP-62 NSCLC): -17.5% (active)
growth (NCI-H460 lung): -21.4% (active)
growth (HOP-92 NSCLC): -50% (active)
growth (NCI-H522 lung): -46.4% (active)
growth (A549/ATCC NSCLC): 7.37% (active)
growth (786-0 renal): 0.528% (active)
growth (COLO 205 colon): -70% (active)

CC(C)(C)n1nnnc1C(Nc1nccs1)c1cc2cccc3ccc4cccc1c4c32 (stereo unspecified)
growth (NCI-H23 lung): 100%
growth (NCI-H226 lung): -13% (active)
growth (HOP-62 NSCLC): 84.9%
growth (NCI-H460 lung): 99.8%
growth (HOP-92 NSCLC): 103%
growth (NCI-H522 lung): 100%
growth (A549/ATCC NSCLC): 108%
growth (786-0 renal): 107%
growth (COLO 205 colon): 104%

COCCC[C@H]1O[C@@](O)([C@H](C)[C@@H]2CC(OC)C(O)/C=C(C)/C=C(C)/C=C(\C)C(OC3O[C@@H](C)[C@H](O)C(O)[C@@H]3O)C(C)/C=C(C)/C=C(OC)/C=C(\C)C(=O)O2)C(OC)C(O)[C@]1(C)O[C@H]1C[C@@H](O)[C@H](O[C@H]2C[C@](C)(O)[C@H](O)C(C)O2)C(C)O1 (stereo partly specified)
growth (NCI-H23 lung): 41.2%
growth (NCI-H226 lung): 38.2%
growth (HOP-62 NSCLC): 68.9%
growth (NCI-H460 lung): 52.1%
growth (HOP-92 NSCLC): 88.2%
growth (NCI-H522 lung): 34.2%
growth (A549/ATCC NSCLC): 40%
growth (786-0 renal): 73.1%
growth (COLO 205 colon): 40.4%

COc1cc(/C=C/C(=O)c2ccc(NC(=O)COc3cccc4cccnc34)cc2)cc(OC)c1OC
growth (NCI-H23 lung): 78.7%
growth (NCI-H226 lung): 88.7%
growth (HOP-62 NSCLC): 114%
growth (NCI-H460 lung): 72.5%
growth (HOP-92 NSCLC): 90.1%
growth (NCI-H522 lung): 80.4%
growth (A549/ATCC NSCLC): 87.1%
growth (786-0 renal): 89%
growth (COLO 205 colon): 100%

C=CCn1c(SCC(=O)Nc2cccc(C(=O)/C=C/c3cccc([N+](=O)[O-])c3)c2)nc2ccccc2c1=O
growth (NCI-H23 lung): 89.3%
growth (NCI-H226 lung): 83.6%
growth (HOP-62 NSCLC): 108%
growth (NCI-H460 lung): 93.4%
growth (HOP-92 NSCLC): 82.1%
growth (NCI-H522 lung): 89.3%
growth (A549/ATCC NSCLC): 94.1%
growth (786-0 renal): 94.8%
growth (COLO 205 colon): 117%
